# Laboratory results: PubChem BioAssay AID1159580 (chemical genetic matrix, 2015)
# In all, about 5,500 compounds went through this assay and about 2,000 (36%) were called active. Roughly 18% stayed inconclusive and do not appear here. This is one part of the list. Values without a mark were called inactive. No stated cut-off is given here; in the data, active means normalized growth mostly below about 0.91 (no sharp cut-off); inconclusive means no clear call, values can overlap the other calls; inactive means mostly above about 0.92.
# Test: chemical genetic growth profiling, strain panel (AID 1159580);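 further: tested at 20 µM; growth read once vehicle control cultures reached saturation at 30 °C; 1 = growth at the plate median or of vehicle wells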
# Settings: S. cerevisiae deletion strains, growth OD
smiles,measurement,setting,value
COc1c2c(c(CC=C(C)C)c3oc(=O)c(-c4ccc(O)cc4)c(O)c13)OC(C)(C)C=C2,normalized growth,"locus YAL013W, strain DEP1, stronger effect = lower value",0.307 (active)
same,normalized growth,"locus YAL021C, strain ccr4, stronger effect = lower value",0.989
same,normalized growth,"locus YAL026C, strain drs2, stronger effect = lower value",0.87 (active)
same,normalized growth,"locus YAL030W, strain snc1, stronger effect = lower value",0.916 (active)
same,normalized growth,"locus YBL061C, strain skt5, stronger effect = lower value",0.846 (active)
same,normalized growth,"locus YBR009C, strain hhf1, stronger effect = lower value",0.656 (active)
same,normalized growth,"locus YBR021W, strain FUR4, stronger effect = lower value",0.849
same,normalized growth,"locus YBR023C, strain chs3, stronger effect = lower value",0.854 (active)
same,normalized growth,"locus YBR171W, strain sec66, stronger effect = lower value",0.989
same,normalized growth,"locus YBR229C, strain ROT2, stronger effect = lower value",0.997
same,normalized growth,"locus YBR231C, strain swc5, stronger effect = lower value",0.857 (active)
same,normalized growth,"locus YBR279W, strain paf1, stronger effect = lower value",0.972
same,normalized growth,"locus YCL011C, strain gbp2, stronger effect = lower value",0.759 (active)
same,normalized growth,"locus YCL016C, strain dcc1, stronger effect = lower value",0.938
same,normalized growth,"locus YCL029C, strain bik1, stronger effect = lower value",0.677 (active)
same,normalized growth,"locus YCL061C, strain MRC1, stronger effect = lower value",0.816 (active)
same,normalized growth,"locus YCL069W, strain vba3, stronger effect = lower value",0.812 (active)
same,normalized growth,"locus YCR088W, strain abp1, stronger effect = lower value",0.944
same,normalized growth,"locus YDL005C, strain med2, stronger effect = lower value",0.925
same,normalized growth,"locus YDL035C, strain GPR1, stronger effect = lower value",0.861
same,normalized growth,"locus YDL040C, strain nat1, stronger effect = lower value",0.992
same,normalized growth,"locus YDL074C, strain BRE1, stronger effect = lower value",0.325 (active)
same,normalized growth,"locus YDL101C, strain DUN1, stronger effect = lower value",0.862 (active)
same,normalized growth,"locus YDL185W, strain tfp1, stronger effect = lower value",1.02
same,normalized growth,"locus YDL192W, strain arf1, stronger effect = lower value",0.414 (active)
same,normalized growth,"locus YDR001C, strain nth1, stronger effect = lower value",0.989
same,normalized growth,"locus YDR069C, strain doa4, stronger effect = lower value",1.01
same,normalized growth,"locus YDR101C, strain arx1, stronger effect = lower value",0.775 (active)
same,normalized growth,"locus YDR137W, strain rgp1, stronger effect = lower value",0.819 (active)
same,normalized growth,"locus YDR150W, strain NUM1, stronger effect = lower value",1.01
same,normalized growth,"locus YDR159W, strain sac3, stronger effect = lower value",0.383 (active)
same,normalized growth,"locus YDR162C, strain NBP2, stronger effect = lower value",0.642 (active)
same,normalized growth,"locus YDR195W, strain ref2",0.459 (active)
same,normalized growth,"locus YDR297W, strain sur2, stronger effect = lower value",0.847 (active)
same,normalized growth,"locus YDR318W, strain mcm21, stronger effect = lower value",0.681 (active)
same,normalized growth,"locus YDR334W, strain swr1, stronger effect = lower value",0.99
same,normalized growth,"locus YDR335W, strain msn5, stronger effect = lower value",0.851 (active)
same,normalized growth,"locus YDR388W, stronger effect = lower value",0.912 (active)
same,normalized growth,"locus YDR392W, strain spt3, stronger effect = lower value",0.103 (active)
same,normalized growth,"locus YDR502C, strain sam2, stronger effect = lower value",0.768 (active)
same,normalized growth,"locus YEL003W, strain gim4, stronger effect = lower value",0.766 (active)
same,normalized growth,"locus YEL037C, strain rad23, stronger effect = lower value",0.992
same,normalized growth,"locus YEL061C, strain CIN8 (second series), stronger effect = lower value",0.765 (active)
same,normalized growth,"locus YER015W, strain faa2, stronger effect = lower value",0.845 (active)
same,normalized growth,"locus YER016W, strain bim1, stronger effect = lower value",0.969
same,normalized growth,"locus YER110C, stronger effect = lower value",0.938
same,normalized growth,"locus YER111C, strain swi4, stronger effect = lower value",0.518 (active)
same,normalized growth,"locus YER155C, strain BEM2 (second series), stronger effect = lower value",0.536 (active)
same,normalized growth,"locus YER155C, strain BEM2, stronger effect = lower value",0.277 (active)
same,normalized growth,"locus YER167W, strain BCK2, stronger effect = lower value",0.806 (active)
same,normalized growth,"locus YFR010W, strain ubp6, stronger effect = lower value",0.977
same,normalized growth,"locus YGL078C, strain dbp3, stronger effect = lower value",0.98
same,normalized growth,"locus YGL086W, strain mad1, stronger effect = lower value",0.683 (active)
same,normalized growth,"locus YGL167C, strain pmr1, stronger effect = lower value",0.976
same,normalized growth,"locus YGL173C, strain kem1, stronger effect = lower value",0.9 (active)
same,normalized growth,"locus YGL227W, strain vid30, stronger effect = lower value",0.765 (active)
same,normalized growth,"locus YGL240W, strain doc1, stronger effect = lower value",0.903
same,normalized growth,"locus YGL248W, strain PDE1, stronger effect = lower value",0.763 (active)
same,normalized growth,"locus YGL253W, strain hxk2, stronger effect = lower value",0.838 (active)
same,normalized growth,"locus YGR078C, strain PAC10, stronger effect = lower value",0.633 (active)
same,normalized growth,"locus YGR135W, strain pre9, stronger effect = lower value",0.907
same,normalized growth,"locus YGR229C, strain SMI1, stronger effect = lower value",0.409 (active)
same,normalized growth,"locus YGR252W, strain gcn5, stronger effect = lower value",0.696 (active)
same,normalized growth,"locus YHR013C, strain ard1, stronger effect = lower value",1.03
same,normalized growth,"locus YHR027C, strain rpn1, stronger effect = lower value",0.942
same,normalized growth,"locus YHR079C, strain IRE1 (second series), stronger effect = lower value",0.868 (active)
same,normalized growth,"locus YHR094C, strain hxt1, stronger effect = lower value",0.832 (active)
same,normalized growth,"locus YHR129C, strain ARP1, stronger effect = lower value",0.61 (active)
same,normalized growth,"locus YHR142W, strain chs7, stronger effect = lower value",0.512 (active)
same,normalized growth,"locus YHR200W, strain rpn10, stronger effect = lower value",0.889 (active)
same,normalized growth,"locus YIL066C, strain RNR3, stronger effect = lower value",0.708 (active)
same,normalized growth,"locus YIL073C, strain SPO22, stronger effect = lower value",0.963
same,normalized growth,"locus YIL125W, strain kgd1, stronger effect = lower value",0.911 (active)
same,normalized growth,"locus YIR030C, strain dcg1, stronger effect = lower value",0.773 (active)
same,normalized growth,"locus YJL092W, strain hpr5, stronger effect = lower value",0.932
same,normalized growth,"locus YJL095W, strain BCK1 (second series), stronger effect = lower value",0.799 (active)
same,normalized growth,"locus YJL095W, strain BCK1, stronger effect = lower value",0.352 (active)
same,normalized growth,"locus YJL115W, strain asf1, stronger effect = lower value",1.02
same,normalized growth,"locus YJL129C, strain trk1, stronger effect = lower value",0.648 (active)
same,normalized growth,"locus YJL134W, strain LCB3, stronger effect = lower value",0.977
same,normalized growth,"locus YJL154C, strain vps35, stronger effect = lower value",0.982
same,normalized growth,"locus YJL164C, strain tpk1, stronger effect = lower value",0.747 (active)
same,normalized growth,"locus YJL166W, strain qcr8, stronger effect = lower value",0.679 (active)
same,normalized growth,"locus YJL168C, strain set2, stronger effect = lower value",0.985
same,normalized growth,"locus YJL187C, strain SWE1 (second series), stronger effect = lower value",0.837 (active)
same,normalized growth,"locus YJL187C, strain SWE1, stronger effect = lower value",0.877 (active)
same,normalized growth,"locus YKL009W, strain mrt4, stronger effect = lower value",0.925
same,normalized growth,"locus YKL068W, stronger effect = lower value",0.982
same,normalized growth,"locus YKL085W, strain MDH1 (second series), stronger effect = lower value",0.909 (active)
same,normalized growth,"locus YKL085W, strain MDH1, stronger effect = lower value",0.909 (active)
same,normalized growth,"locus YKL160W, strain elf1, stronger effect = lower value",0.95
same,normalized growth,"locus YKL190W, strain CNB1, stronger effect = lower value",0.851 (active)
same,normalized growth,"locus YKR001C, strain vps1, stronger effect = lower value",0.381 (active)
same,normalized growth,"locus YKR026C, strain gcn3, stronger effect = lower value",0.971
same,normalized growth,"locus YKR091W, strain srl3, stronger effect = lower value",0.991
same,normalized growth,"locus YLL001W, strain dnm1, stronger effect = lower value",0.848 (active)
same,normalized growth,"locus YLL026W, stronger effect = lower value",0.848 (active)
same,normalized growth,"locus YLL041C, strain sdh2, stronger effect = lower value",0.984
same,normalized growth,"locus YLR027C, strain aat2, stronger effect = lower value",0.72 (active)
same,normalized growth,"locus YLR039C, strain RIC1, stronger effect = lower value",0.444 (active)
same,normalized growth,"locus YLR058C, strain SHM2, stronger effect = lower value",0.782 (active)
same,normalized growth,"locus YLR102C, strain apc9, stronger effect = lower value",0.847 (active)
same,normalized growth,"locus YLR221C, strain rsa3, stronger effect = lower value",0.674 (active)
same,normalized growth,"locus YLR258W, strain gsy2, stronger effect = lower value",0.824 (active)
same,normalized growth,"locus YLR262C, strain YPT6 (second series), stronger effect = lower value",0.584 (active)
same,normalized growth,"locus YLR268W, strain sec22, stronger effect = lower value",0.693 (active)
same,normalized growth,"locus YLR320W, strain mms22, stronger effect = lower value",0.65 (active)
same,normalized growth,"locus YLR342W, strain FKS1 (second series), stronger effect = lower value",0.812
same,normalized growth,"locus YLR342W, strain FKS1, stronger effect = lower value",0.907 (active)
same,normalized growth,"locus YLR357W, strain rsc2, stronger effect = lower value",1.01
same,normalized growth,"locus YLR370C, strain arc18, stronger effect = lower value",0.965
same,normalized growth,"locus YLR371W, strain rom2, stronger effect = lower value",0.519 (active)
same,normalized growth,"locus YLR384C, strain iki3, stronger effect = lower value",1
same,normalized growth,"locus YLR418C, strain cdc73, stronger effect = lower value",0.214 (active)
same,normalized growth,"locus YML016C, strain PPZ1, stronger effect = lower value",0.904 (active)
same,normalized growth,"locus YML032C, strain rad52, stronger effect = lower value",0.63 (active)
same,normalized growth,"locus YML120C, strain ndi1, stronger effect = lower value",0.467 (active)
same,normalized growth,"locus YML124C, strain tub3, stronger effect = lower value",0.858 (active)
same,normalized growth,"locus YMR058W, strain fet3, stronger effect = lower value",0.834 (active)
same,normalized growth,"locus YMR078C, strain ctf18, stronger effect = lower value",0.537 (active)
same,normalized growth,"locus YMR125W, strain sto1, stronger effect = lower value",0.866 (active)
same,normalized growth,"locus YMR129W, stronger effect = lower value",0.915 (active)
same,normalized growth,"locus YMR205C, strain PFK2, stronger effect = lower value",0.664 (active)
same,normalized growth,"locus YMR223W, strain ubp8, stronger effect = lower value",0.792 (active)
same,normalized growth,"locus YMR231W, strain pep5, stronger effect = lower value",0.999
same,normalized growth,"locus YMR263W, strain SAP30, stronger effect = lower value",0.866 (active)
same,normalized growth,"locus YMR307W, strain GAS1, stronger effect = lower value",0.48 (active)
same,normalized growth,"locus YNL067W, strain RPL9B, stronger effect = lower value",0.938
same,normalized growth,"locus YNL071W, strain lat1, stronger effect = lower value",0.484 (active)
same,normalized growth,"locus YNL128W, strain TEP1, stronger effect = lower value",0.906
same,normalized growth,"locus YNL209W, strain ssb2, stronger effect = lower value",0.935
same,normalized growth,"locus YNL233W, strain BNI4, stronger effect = lower value",0.635 (active)
same,normalized growth,"locus YNL248C, strain rpa49, stronger effect = lower value",0.973
same,normalized growth,"locus YNL250W, strain rad50, stronger effect = lower value",1.05
same,normalized growth,"locus YNL271C, strain bni1, stronger effect = lower value",0.976
same,normalized growth,"locus YNL298W, strain CLA4, stronger effect = lower value",0.95
same,normalized growth,"locus YNL307C, strain MCK1, stronger effect = lower value",0.24 (active)
same,normalized growth,"locus YNL322C, strain KRE1 (second series), stronger effect = lower value",1.03
same,normalized growth,"locus YNL322C, strain KRE1, stronger effect = lower value",0.88 (active)
same,normalized growth,"locus YNR049C, strain mso1, stronger effect = lower value",0.987
same,normalized growth,"locus YNR052C, strain pop2, stronger effect = lower value",0.546 (active)
same,normalized growth,"locus YOL012C, strain htz1",0.365
same,normalized growth,"locus YOL147C, strain pex11, stronger effect = lower value",0.481 (active)
same,normalized growth,"locus YOR001W, strain rrp6, stronger effect = lower value",0.797 (active)
same,normalized growth,"locus YOR061W, strain CKA2, stronger effect = lower value",0.939
same,normalized growth,"locus YOR069W, strain VPS5, stronger effect = lower value",0.896 (active)
same,normalized growth,"locus YOR070C, strain gyp1, stronger effect = lower value",0.793 (active)
same,normalized growth,"locus YOR080W, strain dia2, stronger effect = lower value",0.946
same,normalized growth,"locus YOR083W, strain WHI5, stronger effect = lower value",0.876 (active)
same,normalized growth,"locus YOR106W, strain vam3, stronger effect = lower value",0.883
same,normalized growth,"locus YOR136W, strain idh2, stronger effect = lower value",0.867 (active)
same,normalized growth,"locus YOR144C, strain elg1, stronger effect = lower value",0.592 (active)
same,normalized growth,"locus YOR184W, strain ser1, stronger effect = lower value",0.217 (active)
same,normalized growth,"locus YOR265W, strain rbl2, stronger effect = lower value",0.919 (active)
same,normalized growth,"locus YOR270C, strain vph1, stronger effect = lower value",0.549 (active)
same,normalized growth,"locus YOR290C, strain snf2, stronger effect = lower value",0.631 (active)
same,normalized growth,"locus YOR316C, strain cot1, stronger effect = lower value",0.924
same,normalized growth,"locus YPL051W, strain arl3, stronger effect = lower value",0.787 (active)
same,normalized growth,"locus YPL078C, strain atp4, stronger effect = lower value",0.802 (active)
same,normalized growth,"locus YPL106C, strain sse1, stronger effect = lower value",0.913
same,normalized growth,"locus YPL240C, strain hsp82, stronger effect = lower value",0.853 (active)
same,normalized growth,"locus YPR119W, strain clb2, stronger effect = lower value",0.735 (active)
same,normalized growth,"locus YPR141C, strain kar3, stronger effect = lower value",0.977
same,normalized growth,"locus YPR163C, strain tif3, stronger effect = lower value",0.463 (active)
same,normalized growth,"locus YPR167C, strain met16, stronger effect = lower value",0.751 (active)
same,normalized growth,"strain wtn01, stronger effect = lower value",0.747 (active)
